a7 integrin act: activates integrin-mediated alleviation for muscular dystrophy | Potency, µM (doses to about 38.3 µM), hits mostly activators | 350,000 compounds, 0.064% hits | alpha7betagal myoblasts, beta-gal FDG fluorescence, 48 h; further: nearly all actives have a fitted effect of over 60% in size
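alpha7betagal+/- myoblasts (passage 13, 250/well) treated 48 h at 37C with compounds at 1:260 dilution of DMSO stock. Lysed, then beta-galactosidase activity read as FDG fluorescence (ex 480/em 540) after 30 min, with pre-read for autofluorescence.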
D3 antag: D3 dopamine receptor (human) antagonism; P35462; D3R cells, DiscoveRx beta-arrestin luminescence, antagonist mode; stronger effect = lower value; max response, negative = inhibition, %; 360,000 compounds, 2.5% hits; AID 652054; in the data active means max response below about -50%; inconclusive means no clear call, values can overlap the other calls
Target sequence (P35462 whole entry, looked up): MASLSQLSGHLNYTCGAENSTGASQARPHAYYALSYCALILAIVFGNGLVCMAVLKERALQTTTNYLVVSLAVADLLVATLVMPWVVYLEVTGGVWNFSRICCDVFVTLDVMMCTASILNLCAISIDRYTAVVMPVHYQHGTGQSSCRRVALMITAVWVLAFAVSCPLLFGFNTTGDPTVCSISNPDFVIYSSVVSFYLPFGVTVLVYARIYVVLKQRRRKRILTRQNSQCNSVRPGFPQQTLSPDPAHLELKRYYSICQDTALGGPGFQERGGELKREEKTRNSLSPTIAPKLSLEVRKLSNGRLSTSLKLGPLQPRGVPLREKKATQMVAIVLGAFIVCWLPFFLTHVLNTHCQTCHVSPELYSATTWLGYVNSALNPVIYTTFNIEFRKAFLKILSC
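Cells expressing the human receptor were seeded at 1500 cells/well, incubated overnight at 37 degrees C in 5% CO2, then exposed to library compounds with dopamine controls for 90 minutes at 37 degrees C before luminescent detection.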
ATXN viability: reduces viability in counter-screen for ATXN expression inhibitors; S2 cells (HEK-293 line with an ATXN2-luciferase reporter) viability, CellTiter-Fluor protease fluorescence, 24 h; Potency, µM (top dose mostly 56.7 µM), hits mostly cytotoxic; 400,000 compounds, 0.49% hits; further: nearly all actives have a fitted effect of over 40% in size
DRD3 agonist: activates the human D3 dopamine receptor | P35462 | D3R DiscoveRx beta-arrestin cells, luminescence, 90 min | max activation, % | 410,000 compounds, 0.58% hits; in the data active means max activation above about 30%
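Cells at 1500/well, incubated overnight, then treated with pinned compounds (dopamine as control) for 90 min at 37 degrees C. DiscoveRx reagent added for 30 - 60 minutes at room temperature; luminescence read.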
ATXN2 expr inh: inhibitors of ATXN2 expression; HEK-293 ATXN2-luciferase reporter, luminescence, 24 h; Potency, µM (top dose mostly 57 µM), most hits filed as inhibitors; 360,000 compounds, 0.72% hits; AID 1745845; further: nearly all actives have a fitted effect of over 55% in size
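ATXN2-luciferase reporter cells (luciferase flanked by upstream and downstream ATXN2 gene portions) were treated 24 h at 37 °C with compounds at up to 57 uM. SteadyGlo luminescence gave expression; GF-AFC fluorescence gave viability.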
IL-1B inflam inh: blocks inflammasome-driven IL-1 beta release | 360,000 compounds, 4.7% hits | activity change, % at 57.5 µM | THP-1 LPS/ATP IL-1B secretion, AlphaLISA, 16 h; stronger effect = lower value; in the data active means activity change below about -50%; inconclusive means mostly about -30% to -49%
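THP-1 cells pretreated 1 hr with compounds (up to 57.5 uM final), then stimulated with LPS (250 ng/mL final) plus ATP (1.25 mM final); secreted IL-1B measured by AlphaLISA after 16 hr, decreased signal indicating inhibition.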
Of the large screens only hits and unclear results are named; the others gave an inactive call. Hits are enriched below; roughly 7% of the tested compounds scored in any of these assays. Unless noted, the call rests on the fitted dose curve; in most records, active means well fitted curve in the direction sought with a large enough effect; inconclusive means small, poorly fitted or top-dose-only effect, or another doubt; inactive means no such curve, though single readings can be large; an effect the other way counts as inactive or inconclusive.

Cc1ccc(NS(=O)(=O)c2ccc(/C=C/C(=O)O)cc2)cc1Cl	none
CC(C)=C(NC(=O)c1ccccc1)C(=O)Nc1cccc(C(=O)O)c1	none (no result: ATXN2 expr inh)
COc1ccc(S(=O)(=O)Nc2cccc3c2O[C@@H](CN(C)Cc2ccc(C(=O)O)cc2)[C@@H](C)CN([C@H](C)CO)C3=O)cc1	DRD3 agonist 50
CCOC(=O)/C(=N\O)C1=NC(C)(C)Cc2ccccc21	none
COc1ccccc1Cc1c(-c2ccco2)nc2ccc(C)cn12	D3 antag -50, ATXN viability inconclusive, IL-1B inflam inh inconclusive (no result: a7 integrin act)
O=[N+]([O-])c1ccccc1/C=C/CN1CCCCC1	D3 antag -71
CCOc1ccc(C2CC(=O)Nc3c2c(=O)nc(SCc2ccccc2C)n3C)cc1OC (stereo not given)	none (no result: a7 integrin act, D3 antag, IL-1B inflam inh)
Cc1cc(NC(c2cccnc2)c2ccc3cccnc3c2O)no1 (stereo not given)	ATXN2 expr inh 4µM
Cc1cccc(N2CCN(CC(O)COc3ccccc3Cl)CC2)c1 (stereo not given)	D3 antag -75 (no result: ATXN2 expr inh)
NC(=O)NN=C1CC2CC1C1C=CCC21 (stereo not given)	none
Oc1ccc(Cl)cc1CNCC1CCCCC1	D3 antag -76, IL-1B inflam inh -64
COc1cc(OC)c2c(-c3ccccc3)cc(=O)oc2c1C(CCN1CCN(c2ccccc2)CC1)c1ccc(N(C)C)cc1 (stereo not given)	D3 antag -62
O=C(NCCc1ccccc1)c1ccc2c(c1)OCCCO2	ATXN2 expr inh 0.708µM
Oc1cccc(C(Nc2ccccn2)c2ccc3cccnc3c2O)c1Cl (stereo not given)	ATXN viability inconclusive, ATXN2 expr inh 8.9µM (no result: a7 integrin act, D3 antag, IL-1B inflam inh)
CCC(CC)C(=O)N(C)c1c(C)nc2c(OCc3cccc(Cl)c3)cccn12	D3 antag -62, ATXN2 expr inh inconclusive (no result: a7 integrin act)
COc1ccc(-c2nc(SCC(=O)NCC3CCCO3)c(-c3ccc(C)cc3)[nH]2)cc1OC (stereo not given)	none (no result: a7 integrin act, D3 antag, ATXN viability, ATXN2 expr inh, IL-1B inflam inh)
COc1ccc(NC(=O)CSc2ccc([N+](=O)[O-])cc2)cc1S(=O)(=O)N1CCOCC1	D3 antag inconclusive
Cc1ccc(CN2C(=O)C(C)Nc3ncnc(N4CCN(c5ccccn5)CC4)c32)cc1 (stereo not given)	D3 antag -131.8, ATXN viability inconclusive, ATXN2 expr inh inconclusive
CC(=O)c1cc(C(=O)c2ccccc2)sc1Nc1ccccc1	ATXN viability inconclusive, IL-1B inflam inh -62
CCOC(=O)/C=C1/SCC(=O)N1CC(=O)Nc1ccccc1OC(F)F	none
CC1=C(C(=O)N(C(C)C)C(C)C)CC(CC(=O)NCCCCc2ccccc2)C(=O)N1Cc1ccc(F)cc1 (stereo not given)	ATXN viability inconclusive, ATXN2 expr inh inconclusive, IL-1B inflam inh -56.0 (no result: a7 integrin act)
CC(C)N(Cc1nccn1C)C(=O)c1ccc2oc(CCCc3ccccc3)nc2c1	none
CC(C)(C)NC(=O)C(c1ccncc1)N(C(=O)Cn1nnc(-c2ccc(F)cc2)n1)c1ccccc1F (stereo not given)	none
CN(C)Cc1c(O)ccc2ccccc12	none
O=c1[nH]c2cc3c(cc2cc1C(c1nnnn1Cc1ccccc1)N1CCCCCC1)OCCO3 (stereo not given)	ATXN viability inconclusive
O=C(CCCc1ccccc1)Nc1ccnn1C1CCN(Cc2ccccc2F)CC1	none
Cc1cc(/C=C\c2ccc3cc(N(C)C)ccc3[n+]2C)c(C)n1-c1ccccc1	D3 antag -61, ATXN viability 4µM, ATXN2 expr inh 1µM, IL-1B inflam inh -113 (no result: a7 integrin act)
Clc1ncnc2scc(C3COc4ccccc4O3)c12 (stereo not given)	D3 antag inconclusive, ATXN viability inconclusive, IL-1B inflam inh -55
COc1ccc(-c2cc(-c3ccccc3)nc(SCC(=O)Nc3ncc(C)s3)c2C#N)cc1	D3 antag -56, ATXN viability inconclusive
Cc1ccccc1NS(=O)(=O)c1ccc(C(=O)NCC2(N3CCOCC3)CCCCC2)cc1	ATXN viability inconclusive (no result: ATXN2 expr inh)
Cc1cc2c(cc1C)N(C(=O)CSC1=NCCS1)C(C)(C)c1ssc(=S)c1-2	D3 antag inconclusive, IL-1B inflam inh -50
CC(NS(=O)(=O)c1ccc(Br)cc1)c1ccccc1 (stereo not given)	none
O=C1C2CCCN2C(=O)N1CCN1CCN(CCO)CC1 (stereo not given)	none
O=C(N/C(=C/c1ccccc1)C(=O)N1CCCCC1)c1ccccc1	none
CCN(CC)S(=O)(=O)c1ccc(Cl)c(C(=O)Nc2cc(C)nn2-c2ccccc2)c1	none
